Test results published in PubChem BioAssay AID504848 (National Center for Advancing Translational Sciences (NCATS), 2011).
About 1,400 (61%) of roughly 2,300 compounds were called active. Inconclusive results (about 29%) are left out. The call rests on the fitted dose curve; in most records, active means well fitted inhibition curve with a large enough effect; inconclusive means small, poorly fitted or top-dose-only effect, or effect the other way; inactive means no such curve, though single readings can be large or run the other way. The set was probably picked from earlier hits. The list shows a part of the results.
On the % scale 0 is the no-effect control and ±100 the full control effect; potency means the concentration at half of the fitted maximal effect.

Test: Confirmation screen for delayed death inhibitors of the malarial parasite plastid, 96 hour incubation; further: nearly all actives have a fitted effect of over 60% in size
Details: P. falciparum luciferase growth in erythrocytes; series mostly up to 28.7 µM; activity change, negative = inhibition: at the top concentration
Outline: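 Two-generation (96 h, 37 C) exposure of P. falciparum carrying an integrated firefly luciferase reporter in erythrocytes, 0.1% parasitemia and 2% hematocrit final, Albumax-supplemented RPMI. Luminescence decrease measures growth inhibition.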
In the case of `CCC(C)[C@H](NC(=O)NCCCOC(C)C)C(=O)OC` (some centres undefined), the “activity change, negative = inhibition” value is reported as -4.01% (inactive).
With `CC(C)CN1C2CCCC1CC(NC(=S)NCc1ccco1)C2` (centres undefined) the Potency was 10 µM (active).
With `CSCCC(NC(=O)c1ccccc1Cl)C(=O)N1CCN(C(c2ccccc2)c2ccccc2)CC1` (centres undefined) the Potency was 3.98 µM (active).
In the case of `CCOc1cc(/C=C2\CN(CC)C/C(=C\c3ccc(O)c(OCC)c3)C2=O)ccc1O`, the Potency is reported as 3.16 µM (active).
For `CC1CCCCC1NC(=O)/C(C#N)=C/C=C/c1ccccc1[N+](=O)[O-]` (centres undefined), the Potency was 4.47 µM (active).
For `COc1ccc(C2c3c(ncn(CCN4CCOCC4)c3=N)Oc3ccc4ccccc4c32)cc1OC` (centres undefined), the Potency was 2 µM (active).
With `CC1CCCN(c2ccc(F)cc2N)C1` (centres undefined) the Potency was 8.91 µM (active).
For `CCCN(CCC)c1ccc(CC(=O)NC(C)Cc2ccccc2)cc1` (centres undefined), the Potency was 12.6 µM (active).
With `COc1ccc(C(=O)/C=C/C(=O)N(CC(=O)NC2CCCCC2)CC2CCCO2)c(O)c1` (centres undefined) the Potency was 12.6 µM (active).
For `CC(NC(=O)c1cc2sccc2n1C)c1ccc2c(c1)OCCO2` (centres undefined), the “activity change, negative = inhibition” value was -11.1% (inactive).
For `Cn1c(SCC(=O)N2CCCCCC2)nc2c(c1=O)SCC2`, the Potency was 8.91 µM (active).
With `COc1ccccc1C1CCCN1Cc1nc(-c2ccc(C)s2)oc1C` (centres undefined) the Potency was 14.1 µM (active).
For `O=C(Nc1ccc(S(=O)(=O)NCc2ccco2)cc1)c1ccc2ccccc2n1`, the Potency was 12.6 µM (active).
In the case of `O=C(C[n+]1cccc(CNC(=O)c2ccc(OC(F)F)cc2)c1)Nc1ccc(SC(F)F)cc1`, the Potency is reported as 1 µM (active).
For `Cc1ccc(OCC(=O)NNc2c3ccccc3nc3ccccc23)cc1`, the Potency was 6.31 µM (active).
With `CC(C)(C)c1nc(SCC(=O)Nc2nc3c(s2)CCCC3)c2ccccc2n1` the Potency was 2 µM (active).
For `O=C(CNC(=O)c1cccc(F)c1)N/N=C/c1ccc([N+](=O)[O-])s1`, the “activity change, negative = inhibition” value was -105% (inactive).
For `COc1ccc2nc3cc(Cl)ccc3c(Nc3cc(C(C)C)c(O)cc3C)c2c1`, the Potency was 0.0251 µM (active).
With `COc1ccc2c(c1)c(C(=O)N/N=C/c1ccc(OC)c(OC)c1)c(C)n2C` the Potency was 8.91 µM (active).
With `O=S1(=O)Nc2c(ccc3cccnc23)-c2ccccc21` the Potency was 1.58 µM (active).
With `OCC1(CCOc2ccccc2)CCN(Cc2nc3ccc(F)cc3[nH]2)CC1` the Potency was 12.6 µM (active).
In the case of `COC(=O)c1cc(=O)n(Cc2cccs2)c(=Nc2ccccc2)s1`, the “activity change, negative = inhibition” value is reported as 3.33% (inactive).
With `Cn1cc([N+](=O)[O-])c(C(=O)Nc2ccn(C34CC5CC(CC(C5)C3)C4)n2)n1` the “activity change, negative = inhibition” value was -6.68% (inactive).
With `Clc1cccc(CN2CCc3c([nH]c4ccccc34)C2)c1` the Potency was 12.6 µM (active).
In the case of `CSc1nnc2c3ccccc3n(CCc3ccccc3)c2n1`, the Potency is reported as 15.8 µM (active).
With `CC(C)NS(=O)(=O)c1ccc(NC(=S)NC(=O)c2ccc(-c3ccccc3)cc2)cc1` the Potency was 5.01 µM (active).
With `Cc1cc(=O)oc2c1ccc1oc(/C(=N/O)c3ccccc3)c(C)c12` the Potency was 4.47 µM (active).
For `CCOCCCn1c(C)nc2c(c1=O)c1nc3ccccc3nc1n2CCC1=CCCCC1`, the Potency was 3.16 µM (active).
For `O=C(/C=C/c1ccc(Cl)c(Cl)c1)NCCCn1ccnc1`, the Potency was 12.6 µM (active).
For `CCOC(=O)CSc1nnc(CNc2nc(-c3ccccc3)cs2)n1C`, the Potency was 10 µM (active).
In the case of `Cc1c(C(c2ccc(Br)cc2)c2c(C)n(C)n(-c3ccccc3)c2=O)c(=O)n(-c2ccccc2)n1C`, the Potency is reported as 11.2 µM (active).
In the case of `CCN(CC)c1ccc(NC(=S)NC(=O)C2CCC2)cc1`, the Potency is reported as 11.2 µM (active).
With `O=C(Nc1ccccc1)C1=C[C@@H](C2CCCCC2)C[C@@H](OCc2ccc(CO)cc2)O1` the Potency was 10 µM (active).
With `CCOc1ccc(C(=O)Nc2ccc(N3CCN(C)CC3)cc2)cc1` the Potency was 15.8 µM (active).
With `Cc1ccc(C)c(C(=O)CN2C3=NCCCN3c3ccccc32)c1` the Potency was 5.62 µM (active).
For `C/C(=N/OCO/N=C(\C)c1ccccc1)c1ccccc1`, the “activity change, negative = inhibition” value was -1.99% (inactive).
In the case of `CCCN1CCC(NC(=O)CC2C(=O)NCCN2Cc2cccc(OC)c2)CC1` (centres undefined), the “activity change, negative = inhibition” value is reported as -2.53% (inactive).
With `CCOc1ccc(Cl)cc1C1=CC(=O)C[C@H](c2ccc(OC)cc2)C1` the Potency was 12.6 µM (active).
With `COc1ccccc1/C=C/C(=O)/C=C/c1ccccc1O` the Potency was 1 µM (active).
With `CCN(CC)Cc1cc2[nH]c3c4ccc(Cl)cc4ncc3c2cc1OC` the Potency was 0.199 µM (active).
In the case of `CCN(CC)C(=O)COc1coc(CN2CCN(c3ccccc3)CC2)cc1=O`, the Potency is reported as 7.94 µM (active).
With `Cc1onc(-c2c(Cl)cccc2Cl)c1C(=O)N=C(N)N1CC(C)OC(C)C1` (centres undefined) the Potency was 7.08 µM (active).
With `COc1ccc(-c2cc(-c3ccccc3)nc(SC(C)C(=O)O)c2C#N)cc1` (centres undefined) the Potency was 10 µM (active).
With `CN1CCN(C(=O)CCN2C(=O)/C(=C/c3cccc(Br)c3)SC2=S)CC1` the Potency was 3.98 µM (active).
For `Cc1cccc(C)c1OCCn1nc(C(=O)O)c2ccccc2c1=O`, the “activity change, negative = inhibition” value was -21.3% (inactive).
For `Cn1nnnc1Sc1ncnc2scc(-c3ccsc3)c12`, the Potency was 3.98 µM (active).
With `COc1cc2c(cc1OC)-c1cc(N3CCc4ccccc43)nc(=O)n1CC2` the Potency was 5.01 µM (active).
For `C=C1C(=O)O[C@@H]2[C@H]1CC[C@H](C)[C@]1(O)CCC(=O)[C@@]21C`, the Potency was 7.08 µM (active).
With `Cc1ccc(OCCSCc2nnc(NC(=O)Nc3cccc(Cl)c3)s2)cc1` the Potency was 2 µM (active).
In the case of `CCCCCCCNC(=O)C1(CC2CC(c3ccc(Cl)cc3)=NO2)CCN(C(=O)Cc2ccc(F)cc2)CC1` (centres undefined), the Potency is reported as 7.94 µM (active).
With `COCCn1c(=NC(=O)/C=C/c2ccccc2)sc2cc(NC(C)=O)ccc21` the Potency was 7.94 µM (active).
For `COc1ccc(NC(=O)Cc2coc3cc(C)c(C(C)C)cc23)cc1S(=O)(=O)N1CCOCC1`, the Potency was 7.94 µM (active).
For `CCN(CC)CCn1c(SCC(=O)NCc2ccccc2)nc2c(sc3ccccc32)c1=O`, the Potency was 5.01 µM (active).
In the case of `O=[N+]([O-])c1cncc([N+](=O)[O-])c1Nc1cccc(O)c1`, the Potency is reported as 12.6 µM (active).
For `O=S(=O)(c1ccc(OCC(O)CN2CCN(c3ccc(F)cc3)CC2)cc1)N1CCOCC1` (centres undefined), the Potency was 12.6 µM (active).
In the case of `O=C(NCc1ccc2[nH]c3c(c2c1)CCCC3)c1ccc(S(=O)(=O)N2CCCC2)cc1`, the Potency is reported as 12.6 µM (active).
For `COc1cccc(S(=O)(=O)NCc2ccc(C(=O)NCc3ccccn3)cc2)c1`, the “activity change, negative = inhibition” value was -24.9% (inactive).
With `COc1ccc(NC(=O)CN2CCN(S(=O)(=O)c3ccc(Br)cc3)CC2)c(OC)c1` the Potency was 7.94 µM (active).
In the case of `Cc1ccc(NS(=O)(=O)c2ccc(-c3cnc(C4CC4)o3)cc2)c(C)c1`, the Potency is reported as 7.08 µM (active).
With `O=C(N/N=C(\CC(=O)c1cccs1)C(F)(F)F)c1ccncc1` the “activity change, negative = inhibition” value was -31.4% (inactive).
With `CC(C)(C)C(=O)NNC(=O)c1cc(C(C)(C)C)nn1Cc1ccccc1` the Potency was 14.1 µM (active).
With `CC(C)n1nc(C(=O)Nc2cccc(S(=O)(=O)NCc3ccco3)c2)c2ccccc2c1=O` the Potency was 7.94 µM (active).
In the case of `CC(C)=N/N=C1/NC(=O)C(Cc2ccccc2)S1` (centres undefined), the Potency is reported as 7.94 µM (active).
With `CN1C(=O)c2ccccc2N(C)C1c1cccc(O)c1` (centres undefined) the Potency was 15.8 µM (active).
For `CN(C(=O)CN1C(=O)CCSc2ccc(S(=O)(=O)N3CCCC3)cc21)c1ccccc1`, the Potency was 7.94 µM (active).
In the case of `Clc1ccccc1Cn1c(/C=C/c2ccco2)nc2ccccc21`, the Potency is reported as 11.2 µM (active).
With `Cc1cccc(-n2ncc3c2CCCC3NC(=O)C2=CC(=O)CC(C)(C)O2)c1C` (centres undefined) the Potency was 12.6 µM (active).
In the case of `CC(C)c1cc(NC(=O)CCl)on1`, the Potency is reported as 7.08 µM (active).
With `Cc1ccc(C)c(-n2nnnc2Sc2nnnn2-c2ccccc2)c1` the Potency was 10 µM (active).
With `CCOC(=O)c1c(-c2ccc(F)cc2)csc1NC(=O)c1c(-c2ccccc2)noc1C` the Potency was 7.08 µM (active).
In the case of `COc1ccc(CCNc2cc(C)nc3c(-c4ccc(Cl)cc4)c(C)nn23)cc1OC`, the Potency is reported as 11.2 µM (active).
For `CCCCN1/C(=C/c2cccc[n+]2C)Sc2cc(NC(C)=O)ccc21`, the Potency was 1.58 µM (active).
In the case of `O=C(COc1ccccc1)NNc1c2ccccc2nc2ccccc12`, the Potency is reported as 5.01 µM (active).
In the case of `CC1CCN(C(=O)C2CCCN(c3ncnc4c3nc3n4CCCCC3)C2)CC1` (centres undefined), the Potency is reported as 11.2 µM (active).
With `CCOc1ccccc1NC(=O)NC1Cc2ccccc2C1` the Potency was 12.6 µM (active).
With `COc1cc(O)cc(O)c1C(=O)/C=C/c1ccccc1` the Potency was 11.2 µM (active).
In the case of `Cn1c(=O)[nH]c(=O)c2c1nc(SCCN1CCCCC1)n2CCCc1ccccc1`, the Potency is reported as 5.01 µM (active).
With `COc1cccc(CNC(=O)c2cc3oc4ccccc4c3n2C)c1OC` the “activity change, negative = inhibition” value was -5.93% (inactive).
In the case of `CCCc1[nH]nc2c1C(c1cc(OC)ccc1F)C(C#N)=C(N)O2` (centres undefined), the Potency is reported as 3.55 µM (active).
For `Cc1c(OC(C)C(=O)NCC2CCC(C(=O)O)CC2)ccc2c1oc(=O)c1ccccc12` (centres undefined), the Potency was 12.6 µM (active).
With `Cc1ccc(NC(=O)CN2C(=O)S/C(=C\c3ccccn3)C2=O)cc1C` the “activity change, negative = inhibition” value was -6.39% (inactive).
For `Cc1cc(Sc2nnc(N)s2)c2ccccc2n1`, the Potency was 5.62 µM (active).
For `COc1cccc(NC(=O)CSc2nc3ccccc3nc2N2CCCC2)c1`, the Potency was 12.6 µM (active).
With `CCOc1ccc2c(c1)sc(N)[n+]2Cc1cc(C)cc2cccnc12` the Potency was 3.98 µM (active).
With `Cc1cc(Br)ccc1NC(=O)CNC(=O)Cn1ncc(Cl)c(Cl)c1=O` the Potency was 11.2 µM (active).
For `Cc1cc(C(=O)OC(C)C(=O)Nc2nc(-c3ccccc3)cs2)c(C)o1` (centres undefined), the “activity change, negative = inhibition” value was -14.6% (inactive).
For `CCOC(=O)c1ccc(CNC(=O)c2cc(COc3ccccc3SC)on2)o1`, the “activity change, negative = inhibition” value was -8.32% (inactive).
In the case of `COC(=O)c1c(-n2c(C)cc(C=O)c2C)sc2c1CCCC2`, the Potency is reported as 12.6 µM (active).
For `CN(C)S(=O)(=O)c1ccc(Cl)c(NC(=O)CN2C(=O)NC(C)(C3CC3)C2=O)c1` (centres undefined), the Potency was 12.6 µM (active).
